LASV entry inh: Lassa virus entry inhibition; Lassa virus pseudotype entry inhibition, cell reporter; Potency, µM (titrated, usually from 37.9 µM), most hits filed as inhibitors; actives 1.2% (n = 300,000); calls by dose curve; tested in HEK293 cells; also: nearly all actives have a fitted effect of over 50% in size
Pf growth 48h: P. falciparum growth inhibition at 48 hours (one generation); actives 5.9% (n = 310,000); Potency, µM (titrated, usually from 28.7 µM), hits mostly inhibitors; P. falciparum luciferase growth in erythrocytes, 48 h
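Parasite viability was followed by luminescence of a genomically integrated firefly luciferase. Cultures held 0.1% parasitemia at 2% hematocrit (final), incubated under 5% CO2 at 37 C.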
MARV entry inh: blocks Marburg virus binding to or entry into cells; AID 540276; Potency, µM (highest dose often 37.8 µM), usual class: inhibitors; Marburg virus pseudotyped entry inhibition, cell reporter; actives 1.8% (n = 300,000); calls by dose curve; tested in HEK293 cells
Pf growth 96h: inhibits malaria parasite growth, 96 h; Potency, µM (titrated, usually from 28.7 µM), actives largely listed as inhibitors; actives 6.9% (n = 320,000); P. falciparum luciferase reporter growth, 96 h
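Compounds incubated with erythrocytes infected by luciferase-expressing P. falciparum (2% hematocrit, 0.05% parasitemia final) for 96 hours, 37 C in 5% CO2. Growth inhibition scored as decreased luciferase luminescence.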
Cycloheximide cs: counter-screen hit for Shiga toxin inhibitors, cycloheximide | actives 12% (n = 300,000) | AID 2314 | cell reporter, cycloheximide protein synthesis inhibition counterscreen | max response, %; in the data active = max response mostly above about 13%, no sharp cut-off; inactive = mostly below about 14%; also: read at 38.3 µM for the half of the compounds with a filed dose
Shiga inhibitor: inhibitors of Shiga toxin in Vero cells; Vero cells, Shiga toxin protein synthesis inhibition reporter; inhibition, % at 38.7 µM; actives 9.2% (n = 290,000); AID 2315; in the data active = inhibition mostly above about 28%, no sharp cut-off; inactive = mostly below about 43%
Numbers stand for hits; - = inactive; ? = inconclusive; . = not tested or not shown; [ ] = dose if it differs, or a comment. In the library only some 19% were active in any assay of this set; here they are far more common. Unless noted, calls follow the shape of the dose curve; as a rule, active = well fitted inhibition curve with a large enough effect; inconclusive = small, poorly fitted or top-dose-only effect, or another doubt; inactive = no such curve, though single readings can be large or run the other way.

SMILES	LASV entry inh	Pf growth 48h	MARV entry inh	Pf growth 96h	Cycloheximide cs	Shiga inhibitor
O=C(Nc1ccc2c(c1)OCCO2)c1cccc(C(=O)Nc2ccc3c(c2)OCCO3)c1	?	-	?	-	34	37
CCOC(=O)N1CCN(C(=O)CCc2cc(OC)c(OC)c(OC)c2)CC1	-	-	-	-	-	-
CCCn1c(-c2cc(OC)c(OC)c(OC)c2)nc2nc3ccccc3nc21	-	?	-	?	-	-
O=C(NC1CCCC1)C(c1ccccc1)N(C(=O)c1ccno1)c1cccnc1 (stereo not drawn)	-	.	-	.	-	-
CC(=O)NNc1ncnc2c1cnn2-c1ccccc1	-	?	-	?	-	-
Cc1ccc(OCCn2nnc3sc4c(c3c2=O)CCC(C(C)(C)C)C4)cc1 (stereo not drawn)	-	.	-	.	.	.
Cc1ccc(CNC(=O)CSc2nnc3c(n2)[nH]c2ccccc23)cc1	-	-	-	-	-	-
O=C(CSc1ncn(-c2ccccc2)n1)Nc1ccc(Br)cn1	-	-	-	?	-	-
CCN(CC)C(=O)C1=C(C)NC(=S)NC1c1cn(-c2ccccc2)nc1-c1ccc(Cl)cc1 (stereo not drawn)	-	4.1µM	?	?	-	-
Cc1ccc2nc(NC(=O)c3cc(-c4ccco4)nc4ccccc34)sc2c1	?	-	-	?	24	-
O=C(O)c1ccc(NC(=O)C2(c3ccccc3)CCCC2)cc1	-	-	-	-	-	-
CCN(CC)CCN(C(=O)c1ccc2c(c1)CCCC2)c1nc2ccc(C)cc2s1	?	13µM	10µM	?	20	-
COCCOC(=O)c1c(C)n(C)c2ccc(OC(=O)c3c(OC)cccc3OC)cc12	.	1.9µM	.	?	-	-
COc1ccc(COc2cc(-c3cccc(OC)c3)nc3ccc(NC(=O)c4ccc(Cl)cc4)cc23)cc1	?	2.1µM	-	3.7µM	-	-
Cc1ccc(NC(=O)c2[nH]cnc2C(=O)NN)cc1	.	-	.	-	26	71
CCOCCCNC(=O)C1CCCN1S(=O)(=O)c1ccc(Cl)cc1 (stereo not drawn)	-	-	-	-	-	-
CC(C)CCC(C(=O)O)C(C)CC(=O)NC1CCCCC1 (stereo not drawn)	?	-	-	-	-	-
Cc1cc(C)n2nc(C(=O)Nc3ccc(S(=O)(=O)N4CCCC4)cc3)nc2n1	-	-	-	2.3µM	-	-
CCOc1ccc(NS(=O)(=O)c2ccc(C(=O)NCC3(N(C)C)CCCCC3)cc2)cc1	-	8.3µM	?	9.3µM	.	.
COc1cc(O)c(C(CCN2CCCCC2)c2ccc3c(c2)OCO3)c(OC)c1 (stereo not drawn)	.	0.93µM	.	0.47µM	-	-
Cc1ccc([N+](=O)[O-])cc1NC(=O)c1ccc2c(c1)OCO2	-	-	-	-	-	-
O=c1c2ccccc2ncn1Cc1ccco1	-	-	-	-	-	-
CCCc1cc(C(=O)Nc2cccc([N+](=O)[O-])c2)cs1	.	-	.	-	65	104
CCOC(=O)CSC1=Nc2ccccc2C2=NC(CC(=O)NCc3ccc(OC)cc3)C(=O)N12 (stereo not drawn)	-	6.57µM	-	.	-	-
O=C(Cc1cccc2ccccc12)Nc1ccc(-c2cc3ccccc3oc2=O)cc1	?	12µM	?	?	-	-
SMILES	LASV entry inh	Pf growth 48h	MARV entry inh	Pf growth 96h	Cycloheximide cs	Shiga inhibitor
COc1ccccc1CCC(=O)Nc1cccc(S(=O)(=O)N2CCCC2)c1	-	?	-	?	-	-
O=C(COC(=O)Cc1ccsc1)Nc1ccccc1	-	-	-	-	-	-
COc1ccc2c(c1)oc(=O)c1cc(OC)ccc12	.	-	.	-	26	52
CCc1ccc(NC(=O)Cn2c3[n+](c4c(F)c(F)ccc42)CCCCC3)cc1	-	3.7µM	-	?	-	-
COc1ccc(Cc2nnc(NC(=O)C3CCCO3)s2)cc1OC (stereo not drawn)	-	-	-	?	-	-
O=S(=O)(c1ccc(NC(=S)Nc2ccc3c(c2)OCO3)cc1)N1CCOCC1	-	-	-	-	37	64
COc1cc(C(=O)Nc2ccc(Nc3ccccc3)cc2)cc(OC)c1OC	.	-	.	13µM	-	-
CC(=O)c1cccc(NC(=O)c2ccccc2OCc2ccc(F)cc2)c1	-	-	?	-	-	-
Cc1ccc(C)c(NC(=O)CN(C)C(=O)CN2C(=O)NC3(CCc4ccccc43)C2=O)c1 (stereo not drawn)	.	-	.	-	.	.
Cc1ccc(S(=O)(=O)N2CCOCC2)cc1C(=O)N1CCN(Cc2ccccc2)CC1	-	-	-	-	.	.
Cc1ccc2nc3c(cc(C#N)c(=O)n3CCN3CCOCC3)c(=O)n2c1	.	-	.	-	-	-
COc1ccccc1NC(=O)CSc1ncc2c(n1)-c1cc(Cl)ccc1N(Cc1ccccc1)S2(=O)=O	-	.	.	.	.	.
O=C(NC(=S)Nc1ccc2c(c1)OCCO2)c1cccc(Br)c1	-	-	?	-	74	74
COc1cccc(Cn2c(=O)sc3ccccc3c2=O)c1	-	-	?	-	-	-
O=C(Cn1cc(SCc2cccc(Cl)c2)c2ccccc21)N1CCOCC1	-	-	?	-	48.5	-
CC(=O)NCCc1nc2cc(NC(=O)c3ccc(Cl)cc3)ccc2n1C	.	-	.	-	24	64
O=C(CCl)NC(Cc1ccccc1)c1ccccc1 (stereo not drawn)	-	?	?	10.4µM	-	-
C/C(=N\Nc1nc2ccccc2[nH]1)c1ccc2c(c1)OCCO2	?	3.7µM	?	?	35.7	52.7
O=C(Nc1ccc(Cl)c(Cl)c1)c1ccc(Cl)c(Cl)c1	.	-	.	-	50	89
Cc1cc(C)c(C(=O)CSc2n[nH]c(=O)n2C2CC2)cc1C	-	-	?	-	-	-
Cc1cccc(NC(=S)NNC(=S)NCc2ccccc2)c1	-	.	?	-	44.3	-
O=P(O)(COc1ccccc1)COc1ccccc1	-	-	-	13µM	-	-
CC(C)c1ccc(CN(C)CC(O)c2ccccc2)cc1 (stereo not drawn)	-	2.62µM	-	9.28µM	-	-
CC(C)N1CCc2c(sc(NC(=O)c3ccc(S(=O)(=O)N(C)CC4CCCO4)cc3)c2C(N)=O)C1 (stereo not drawn)	.	?	.	?	-	-
CCOC(=O)c1c(NC(=O)COc2cccc(C(F)(F)F)c2)sc2c1CCC(C)C2 (stereo not drawn)	-	.	.	.	.	.
SMILES	LASV entry inh	Pf growth 48h	MARV entry inh	Pf growth 96h	Cycloheximide cs	Shiga inhibitor
Cc1cccc(Nc2nc(-c3ccc(F)cc3)cs2)n1	13µM	-	?	12µM	46	105
CC(C(=O)O)c1ccc(N2Cc3ccccc3C2=O)cc1 (stereo not drawn)	-	-	?	-	-	72
O=C(CSc1ccc(F)cc1)N1CCOCC1	.	-[0.00184 µM]	.	-	-	-
CCc1ccc(NC(=S)NC(=O)c2c(-c3ccccc3Cl)noc2C)cc1	-	12µM	?	7.4µM	-	-
Cc1ccc(Nc2nc3ccccc3c(=O)[nH]2)cc1C	?	?	?	-	37	36
CN(CC(=O)Nc1cccc(F)c1)CC(=O)Nc1cccc(S(=O)(=O)N2CCCCC2)c1	-	12µM	?	?	.	.
Cc1cccc(N2CC34C=CC(O3)C(C(=O)O)C4C2=O)c1 (stereo not drawn)	?	-	-	-	-	-
COc1ccc(-n2c(C)cc(C(=O)CSc3ccc(NC(C)=O)cc3)c2C)cc1	?	?	-	-	29.4	69.5
CCN(CC)c1ccc(C=Nc2cccc(S(=O)(=O)N3CCOCC3)c2)c(O)c1	-	.	-	.	.	.
COc1ccc(-c2cc(C(=O)N/N=C(\C)c3cccnc3)c3ccccc3n2)c(OC)c1	-	-	-	?	-	42
